Compound activity (PubChem BioAssay)
MazF activator: MazEF (E. coli) toxin RNase activation | FAM/BHQ RNA-DNA oligo cleavage fluorescence, 5 h | activation, % at 20 µM | 350,000 compounds, 0.32% hits | AID 504720; in the data active = activation above about 50%
Anthrax LF inh2: blocks Bacillus anthracis lethal factor protease; P15917; multiplex microsphere protease cleavage assay, LF; inhibition, % at 10 µM; 360,000 compounds, 0.12% hits; AID 588501; also: plate controls were buffer without enzyme for full effect and enzyme alone for no effect
BoNT A protease: blocks Botulinum neurotoxin A light chain protease; multiplex microsphere protease substrate cleavage, flow cytometry; 360,000 compounds, 0.17% hits; inhibition, % at 10 µM; also: plate controls were buffer without enzyme for full effect and enzyme alone for no effect
DUSP3 inh: inhibitors of human VHR1 phosphatase (DUSP3); P51452; recombinant VHR phosphatase, pNPP absorbance; inhibition, % at 13.3 µM; 290,000 compounds, 0.52% hits; AID 1654; in the data active = inhibition above about 50%
Autofluor counter: flagged as autofluorescent in microsphere protease counterscreen | compound autofluorescence counterscreen, microsphere flow cytometry; stronger effect = higher value | fluorescence intensity (no concentration beside the values) | 360,000 compounds, 3.1% hits | AID 624483; in the data active = fluorescence intensity above about 16000; inconclusive = no clear call, values can overlap the other calls
BoNT-F LC inh: BoNT F light chain protease inhibition | Multiplex microsphere protease cleavage assay, flow cytometry | inhibition, % at 10 µM | 360,000 compounds, 0.22% hits | AID 588497; in the data active = inhibition above about 35%, passing the limit was not always enough; inconclusive = no clear call, values can overlap the other calls; also: plate controls were buffer without enzyme for full effect and enzyme alone for no effect
Numbers without * were called inactive; u = inconclusive; x = not tested or not shown. In the library only some 4% were active in any assay of this set; here they are far more common. Rule as the data show it, unless noted: active = inhibition above about 30%; inconclusive = no clear call, values can overlap the other calls; inactive = below that.

SMILES	MazF activator	Anthrax LF inh2	BoNT A protease	DUSP3 inh	Autofluor counter	BoNT-F LC inh
CC1Cc2ccccc2N1C(=O)CSc1nnc2c(n1)[nH]c1ccccc12 (stereo not drawn)	1.9	0.2	-0.2	37.4	2464	-6.7
CCN(CC)C(=O)CSc1nnc(-c2ccc(S(=O)(=O)N3CCCC3)cc2)o1	-4.0	-1.0	u	31.3	22144*	-1.4
Cc1cc(C)nc(N2CCCC(C(=O)NC(C)CCc3ccco3)C2)n1 (stereo not drawn)	-2.1	-2.2	u	-7.7	23504*	-2.3
COc1cc2c(cc1OC)-c1nc3ccccc3c(=O)n1C(C)(C)C2	-1.5	-9.3	0.5	-4.2	15653	0.5
C=CCn1c(SCC(=O)Nc2ccc(Br)cc2)nc(O)cc1=O	-5.0	-3.7	0.1	x	3765	2.5
CC1(C)CC(=O)C2=C(C1)Nc1ncnn1C2c1cccs1 (stereo not drawn)	-1.7	0.8	0.2	4.2	3340	4.9
COc1ccc(OCC(=O)OCCN2C(=O)c3ccccc3C2=O)cc1	8.7	-0.6	4.4	15.4	20429*	6.8
COc1cccc(-c2[nH]nc3c2C(c2ccsc2)C(C#N)=C(N)O3)c1 (stereo not drawn)	8.1	1.3	1.5	36.7	22773*	0.4
CCOC(=O)N1CCN(C(=O)CSCc2ccccc2)CC1	-1.7	-0.7	-0.4	-4.7	2165	-3.1
CC(=O)NCCn1c(SCC(=O)NCCC2=CCCCC2)nc2ccccc2c1=O	2.3	-3.3	-4.8	11.3	24653*	-8.6
OC(Cn1ccnc1)c1ccc(Cl)cc1Cl (stereo not drawn)	158.8*	-1.2	-0.2	28.7	2383	-4.2
Cc1cc([N+](=O)[O-])nn1Cn1nc([N+](=O)[O-])cc1C	3.9	0.8	-0.8	6.9	3444	-1.4
C=CCn1c(SCC(=O)Nc2cccc3ccccc23)nc(O)c(CC)c1=O	5.8	-4.8	1.1	24.4	10737	11.3
COc1cccc(OC)c1/C(O)=C(\C#N)c1nc2ccccc2[nH]1	-18.2	-6.5	0.4	28.5	7299	-12.2
COc1ccc(-c2cnc3c(NC(C)=O)cc(-c4cccc(C(=O)NCCN(C)C)c4)cn23)cc1OC	x	-2.6	-0.4	x	3074	-8.7
CC1=C(C(=O)N(C)C)CC(CC(=O)NC(c2ccccc2)c2ccccc2)C(=O)N1CCCN1CCCC1=O (stereo not drawn)	8.9	-1.2	0.0	x	2952	-5.0
Cc1ccc2oc(=O)c3cnn(CC(=O)NCCC(C)C)c3c2c1	15.5	-6.0	-0.5	-8.6	6387	-8.8
COc1ccc(-n2cnnc2SCC(=O)N(C)c2ccccc2)cc1	0.9	-4.7	-0.6	21.4	3589	-26.5
COc1ccc(OC)c(N/C(C)=C/C(=O)c2ccc(C)o2)c1	2.4	-1.2	u	2.4	20443*	-7.4
COc1ccc(-c2csc(N(CCCN(C)C)C(=O)c3cccs3)n2)cc1	17.2	0.3	u	6.2	21006*	-5.6
CC(C)n1cc(C(=O)c2cc(Br)ccc2O)cc(C#N)c1=O	0.0	-6.2	-0.2	3.6	5224	-2.2
COc1ccc(NS(=O)(=O)c2ccc3c(c2)[C@H]2C=CC[C@H]2[C@@H](c2ccc(C(=O)O)cc2)N3)cc1	-17.6	0.9	-1.5	-3.8	6000	-4.2
O=C(COC(=O)/C=C/c1ccc(OC(F)F)cc1)NC(=O)NCc1ccccc1	-6.5	-2.3	-4.8	x	5991	-8.8
COc1ccc(CCNC(=O)COc2ccc3c(C)cc(=O)oc3c2)cc1	10.9	-4.3	0.4	x	3994	2.6
Cc1cccc(-c2nc(CSCC(=O)N3CCN(c4ccccn4)CC3)c(C)o2)c1	11.4	-5.4	-1.4	24.7	16627*	-7.0
SMILES	MazF activator	Anthrax LF inh2	BoNT A protease	DUSP3 inh	Autofluor counter	BoNT-F LC inh
C=CCN1CC2CC3(COc4cc(C)cc(C)c4)C=CC2(O3)C1=O (stereo not drawn)	5.7	0.5	0.1	25.2	3010	-5.5
O=C(O)CC(NCc1ccco1)C(=O)Nc1cccc(O)c1 (stereo not drawn)	13.4	2.7	1.0	4.8	4128	0.1
COCCn1nnnc1CN(Cc1ccco1)Cc1cc2cc3c(cc2[nH]c1=O)OCO3	-1.0	-0.4	0.1	21.4	23147*	-0.9
COc1cc2c(=O)n(CCC(=O)NCC3CCCO3)c(=O)n(CC(=O)c3ccc(Cl)cc3)c2cc1OC (stereo not drawn)	10.4	-12.1	-0.7	50.6*	4339	-4.9
CN(CC(=O)Nc1ccccc1Br)C(=O)c1cccc(S(=O)(=O)NCc2ccccc2)c1	-1.5	0.9	1.9	x	5524	-4.8
Cc1nnc(Nc2ccc(Cl)cc2)n(N)c1=O	3.9	5.1	-0.6	-7.0	9562	3.6
CCOC(=O)C1CCN(S(=O)(=O)CCNC(=O)c2cccc(OC)c2)CC1	0.0	-0.3	-0.7	x	6524	-7.9
N#C/C(=C\c1ccccc1[N+](=O)[O-])c1nc(C2CC2)cs1	-4.8	-3.4	1.2	2.9	7653	-0.4
COC(=O)Cn1cc(C(=O)C(F)(F)F)c2ccccc21	16.5	-3.3	-1.3	14.7	4341	-1.1
CNC(=O)C[C@@H]1C(=O)N(Cc2ccccc2)CC1(C)C	9.1	-6.7	-0.3	x	2977	-2.7
Cc1ccc(-c2nc(CSCC(=O)N3CCCC3)c(C)o2)cc1	2.5	-3.7	-3.1	16.8	23517*	-4.0
CCOc1ccc(OCC)c(NC(=O)CSc2nc3c(c(=O)n(C)c(=O)n3C)n2CC)c1	-4.8	-1.7	0.2	15.3	19457*	-1.4
CCc1cc(C(=O)OC)c(N2C(=O)C3C4C=CC(C4)C3C2=O)s1 (stereo not drawn)	-4.5	-1.2	-0.1	8.3	23671*	-2.7
COc1ccc(NC(=O)c2c(C(F)(F)F)nn(C)c2SCc2ccccc2)cc1	-0.4	-1.6	-1.4	20.8	16890*	-3.0
Cc1onc(-c2ccccc2)c1C(=O)Nc1ccc2c(c1)OCCO2	-2.8	3.8	0.6	5.9	10266	-11.9
CCCCn1c(CN(C)Cc2ccccc2)nc2c1c(=O)n(C)c(=O)n2C	-3.4	-5.8	-0.4	34.3	19708*	-2.0
CCOc1cc(NC(=S)Nc2cccc(C)c2)c(OCC)cc1NC(=O)CC(C)C	5.8	-1.9	-0.8	15.7	22828*	-4.0
Cc1cc(C)c2c(c1)c(C)cc1nnc(SCC(=O)c3cccs3)n12	73.7*	-2.2	-0.5	11.3	5592	-0.1
C(=N\c1nc2ccccc2[nH]1)/c1cccs1	-4.1	-2.2	u	4.5	23619*	-2.4
COc1ccc(/C=C/C(=O)C2CC2)cc1COc1cccc(C)c1C	-3.6	30.7*	4.4	5.4	3816	3.9
C=CCN(CC(=O)NCc1ccccc1)C(=O)c1csnn1	-0.7	0.5	-1.9	25.2	24034*	-1.0
COC(=O)c1ccccc1NC(=O)Nc1cc(C)ccn1	4.9	-1.3	-0.2	13.8	2026	0.4
